Experimental data from PubChem BioAssay (Tox21).
Several values for one entry are separate records, joined by “and”; a condition that tells them apart may be missing. Equal entries are not always repeated. Inconclusive results are not listed. Activity calls are given as the source filed them. Unless noted, the call rests on the fitted dose curve; in most records, active means well fitted curve in the direction sought with a large enough effect in the repeat runs; inconclusive means weak or mixed curves; inactive means no such curve, though single readings can be large; an effect the other way counts as inactive or inconclusive.

Columns and labels:
[1] = qHTS assay to identify small molecule agonists of H2AX (AID 1224845; active means well fitted activation curve with a large enough effect in the signal ratio in the repeat runs, not every such curve was filed as active; the % refers to the signal ratio)
Outline: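 Wild-type CHO-K1 cells plated overnight, then exposed 3 hr at 37C to compounds at 15 concentrations (0.76% DMSO). Lysed, then HTRF anti-pH2AX(S139)-cryptate/anti-H2AX-d2 detection after 24 hr at room temperature; emissions 665 and 620 nm.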

[2] = qHTS assay to identify small molecule agonists of the hypoxia (HIF-1) signaling pathway (AID 1224846; active means well fitted activation curve with a large enough effect in the signal ratio in the repeat runs, not every such curve was filed as active; the % refers to the signal ratio)
Outline: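 ME-180 HRE-bla reporter cells; compounds in DMSO, 17 h at 37C; read-out beta-lactamase via CCF4-AM FRET.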

[3] = qHTS assay to identify small molecule agonists of H2AX - cell viability counter screen (AID 1224847; calls by dose curve; further: top concentration of the series differs between compounds; nearly all actives have a fitted effect of over 30% in size)
Outline: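 CHO-K1 wt, 1000 cells/well, o/n 37C; cpds 15 conc, 3 h 37C, 0.76% DMSO; CellTiter-Glo, 30 min RT, luminescence.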

[4] = qHTS RealTime-Glo MT Cell Viability Assay in HepG2 cells - 24 hour (AID 1224867); further: nearly all actives have a fitted effect of over 50% in size
Outline: (§1)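 Cells + NanoLuc/prosubstrate dispensed (600 cells/well) → 5 h at 37 C/5% CO2 → compounds in DMSO transferred → 40 h incubation at 37 C, luminescence read at 0, 8, 16, 24, 32, 40 h.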

[5] = qHTS RealTime-Glo MT Cell Viability Assay in HepG2 cells - 40 hour (AID 1224870); further: nearly all actives have a fitted effect of over 50% in size
Outline: (§2)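 HepG2 cells mixed with RealTime-Glo MT reagents (NanoLuc plus cell-permeant prosubstrate) were seeded at 600 cells/well, incubated 5 h at 37 C/5% CO2, then pinned with compounds in DMSO; nonlytic luminescence tracked viability during 40 h treatment.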

[6] = A CellTox Green Cytotoxicity Assay to monitor cytotoxicity in HEK293 cells - 40 hour (AID 1224871); further: nearly all actives have a fitted effect of over 45% in size
Outline: (§3)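 Real-time, in one plate: 600 HEK293 cells/well with dead-cell DNA dye, pinned compound after 5 h, 37 C incubation over 40 h; viable cells give no appreciable fluorescence.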

[7] = qHTS RealTime-Glo MT Cell Viability Assay in HEK293 cells - 16 hour (AID 1224872); further: top concentration of the series differs between compounds; nearly all actives have a fitted effect of over 50% in size
Outline: (§4)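 Tox21 10K qHTS, HEK293, 600 cells/well, RealTime-Glo reagent co-dispensed with cells; 5 h preincubation, compound by pintool, 37 C, luminescence at 0–40 h.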

[8] = qHTS RealTime-Glo MT Cell Viability Assay in HepG2 cells - 8 hour (AID 1224873); further: nearly all actives have a fitted effect of over 55% in size
Outline: as §2

[9] = qHTS RealTime-Glo MT Cell Viability Assay in HEK293 cells - 40 hour (AID 1224874); conditions: RealTime-Glo luminescence; max response: hits give low values; further: nearly all actives have a fitted effect of over 50% in size
Outline: (§5)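 Kinetic, non-lysing viability readout. Seed HEK293 (600/well) with reagent, incubate 5 h at 37 C/5% CO2, pin 23 nL compound in DMSO, incubate at 37 C, read luminescence at 0, 8, 16, 24, 32, 40 h.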

[10] = A CellTox Green Cytotoxicity Assay to monitor cytotoxicity in HEK293 cells - 24 hour (AID 1224875); further: series mostly up to about 77 µM; nearly all actives have a fitted effect of over 45% in size
Outline: as §3

[11] = A CellTox Green Cytotoxicity Assay to monitor cytotoxicity in HepG2 cells - 16 hour (AID 1224876); further: nearly all actives have a fitted effect of over 45% in size
Outline: (§6)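 Cytotoxicity was tracked as dead-cell DNA fluorescence in HepG2 cells treated with test compounds at 37 C; each time-point value comes from one kinetic series spanning 0, 8, 16, 24, 32 and 40 h.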

[12] = qHTS RealTime-Glo MT Cell Viability Assay in HepG2 cells - 32 hour (AID 1224877); further: nearly all actives have a fitted effect of over 55% in size
Outline: as §1

[13] = A CellTox Green Cytotoxicity Assay to monitor cytotoxicity in HepG2 cells - 24 hour (AID 1224878); further: nearly all actives have a fitted effect of over 45% in size
Outline: as §6

[14] = A CellTox Green Cytotoxicity Assay to monitor cytotoxicity in HepG2 cells - 40 hour (AID 1224879); further: nearly all actives have a fitted effect of over 40% in size
Outline: as §6

[15] = qHTS RealTime-Glo MT Cell Viability Assay in HEK293 cells - 0 hour (AID 1224880)
Outline: as §5

[16] = qHTS RealTime-Glo MT Cell Viability Assay in HEK293 cells - 32 hour (AID 1224868)
Outline: as §4

[17] = A CellTox Green Cytotoxicity Assay to monitor cytotoxicity in HEK293 cells - 0 hour (AID 1224869); further: nearly all actives have a fitted effect of over 50% in size
Outline: as §3

[18] = A CellTox Green Cytotoxicity Assay to monitor cytotoxicity in HEK293 cells - 32 hour (AID 1224881); further: nearly all actives have a fitted effect of over 40% in size
Outline: as §3
On the % scale 0 is the no-effect control and ±100 the full control effect.

CCC1CCC(=O)O1 (centres undefined)
inactive: Potency [1] | outcome [2] | Potency [3] | Potency [4] | Potency [5] | Potency [6] | Potency [7] | Potency [8] | max response [9] 8.21% | Potency [10] | Potency [11] | Potency [12] | Potency [13] | Potency [14] | outcome [15]

CC(C)OC(=O)Cc1ccccc1
inactive: Potency [1] | outcome [2] | Potency [3] | Potency [4] | Potency [16] | Potency [17] | Potency [5] | Potency [6] | Potency [7] | Potency [8] | Potency [10] | Potency [11] | Potency [12] | Potency [13] | Potency [14] | outcome [15] | Potency [18]

CCCCCCCCP(=O)(O)O
inactive: Potency [1] | outcome [2] | Potency [3] | Potency [4] | Potency [16] | Potency [17] | Potency [5] | Potency [6] | Potency [7] | Potency [8] | Potency [10] | Potency [11] | Potency [12] | Potency [13] | Potency [14] | outcome [15]

O=C1NC(=O)C(=O)C(=O)N1
inactive: Potency [1] | outcome [2] | Potency [3] | Potency [4] | Potency [5] | Potency [6] | Potency [7] | Potency [8] | max response [9] 6.33% | Potency [10] | Potency [11] | Potency [12] | Potency [13] | Potency [14] | outcome [15] | Potency [18]

C=CCc1ccc(OC(=O)Cc2ccccc2)c(OC)c1
inactive: Potency [1] | outcome [2] | Potency [3] | Potency [4] | Potency [17] | Potency [5] | Potency [6] | Potency [8] | Potency [10] | Potency [11] | Potency [12] | Potency [13] | outcome [15] | Potency [18]

O=C(NC(=O)c1cc(F)c(F)cc1Cl)Nc1cc(F)ccc1N1CCC(C(=O)O)CC1
inactive: Potency [1] | outcome [2] | Potency [3] | Potency [4] | Potency [16] | Potency [5] | Potency [6] | Potency [7] | Potency [8] | max response [9] 19.9% | Potency [10] | Potency [11] | Potency [12] | outcome [15] | Potency [18]

C[N+]1(CCF)[C@@H]2CC[C@H]1CC(OC(=O)C(O)(c1ccccc1)c1ccccc1)C2 (some centres undefined)
inactive: Potency [1] | outcome [2] | Potency [3] | Potency [4] | Potency [17] | Potency [5] | Potency [6] | Potency [7] | Potency [8] | max response [9] 2.19% | Potency [10] | Potency [11] | Potency [12] | Potency [13] | Potency [14] | outcome [15] | Potency [18]

CCC(C)Cl (centres undefined)
inactive: Potency [1] | outcome [2] | Potency [3] | Potency [4] | Potency [17] | Potency [5] | Potency [6] | Potency [7] | Potency [8] | max response [9] 9.33% | Potency [10] | Potency [11] | Potency [12] | Potency [13] | Potency [14] | outcome [15] | Potency [18]

CCCC[P+](CC)(CCCC)CCCC (tested in a mixture with another compound)
inactive: Potency [1] | outcome [2] | Potency [3] | Potency [4] | Potency [5] | Potency [6] | Potency [8] | Potency [11] | Potency [12] | Potency [13] | Potency [14] | outcome [15]

CC(C)c1ccc(OP(=O)(Oc2ccc(C(C)C)cc2)Oc2ccc(C(C)C)cc2)cc1
inactive: Potency [1] | outcome [2] | Potency [3] | Potency [4] | Potency [17] | Potency [5] | Potency [6] | Potency [7] | Potency [8] | max response [9] -29.6% | Potency [10] | Potency [11] | Potency [12] | Potency [13] | Potency [14] | outcome [15] | Potency [18]

CC(Oc1cc(Cl)c(Cl)cc1Cl)C(=O)O (centres undefined)
inactive: Potency [1] | outcome [2] | Potency [3] | Potency [4] | Potency [16] | Potency [5] | Potency [6] | Potency [7] | Potency [8] | Potency [10] | Potency [11] | Potency [12] | Potency [13] | Potency [14] | outcome [15] | Potency [18]

CCC(C)(C)O
inactive: Potency [1] | outcome [2] | Potency [3] | Potency [4] | Potency [16] | Potency [17] | Potency [5] | Potency [6] | Potency [7] | Potency [8] | Potency [10] | Potency [11] | Potency [12] | Potency [13] | Potency [14] | outcome [15]

SCc1ccccc1
inactive: Potency [1] | outcome [2] | Potency [3] | Potency [4] | Potency [17] | Potency [5] | Potency [6] | Potency [7] | Potency [8] | max response [9] 5.57% | Potency [10] | Potency [11] | Potency [12] | Potency [14] | outcome [15] | Potency [18]

Cc1ccc(N)c(C)c1
inactive: Potency [1] | outcome [2] | Potency [3] | Potency [4] | Potency [5] | Potency [6] | Potency [7] | max response [9] 4.9% and -12.6% | Potency [11] | Potency [12] | Potency [13] | Potency [14] | outcome [15] | Potency [18]

NC(=S)c1c(Cl)cccc1Cl
inactive: Potency [1] | outcome [2] | Potency [3] | Potency [4] | Potency [16] | Potency [17] | Potency [5] | Potency [6] | Potency [7] | Potency [8] | Potency [10] | Potency [11] | Potency [12] | Potency [13] | Potency [14] | outcome [15] | Potency [18]

CC(C)(C)c1ccc(CCOc2ncnc3ccccc23)cc1
inactive: Potency [1] | outcome [2] | Potency [3] | Potency [4] | Potency [16] | Potency [17] | Potency [5] | Potency [6] | Potency [7] | Potency [8] | Potency [10] | Potency [11] | Potency [12] | outcome [15]
